Most compounds without a hit are left out; they make up all but 3.3% or so of the library.
Statin myotox sup: protects C2C12 myotubes from simvastatin toxicity; rescue of ATP level, % at 7.49 µM; AID 602340; ATP luminescence, 48 h; scaled: DMSO 0, geranylgeraniol control 100; 330,000 compounds, 0.78% hits;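 active means mean ATP rescue above about 67%, or every replicate alone reaching that limit, limit read from the data, passing the limit was not always enough; inconclusive means no clear call, values can overlap the other calls; inactive means mean under the limit and some replicate under it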;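 further: myotubes were challenged with 10 µM simvastatin during compound exposure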
Wnt bcat act: Wnt/beta-catenin pathway activation; 300,000 compounds, 1.2% hits; activation, % at 9.35 µM; Wnt/beta-catenin reporter cell assay, activator, plate reader; in the data active means activation above about 30%, passing the limit was not always enough; inconclusive means no clear call, values can overlap the other calls
MITF TRPM1 HTS: activators of MITF-driven TRPM1 promoter activity in SK-MEL-5 cells. SK-MEL-5 TRPM1-promoter luciferase, 24 h; % of positive control, neutral wells = 0. activation, % at 12.5 µM. 300,000 compounds, 0.75% hits. AID 588334;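 active means mean activation of at least 80% with every replicate also reaching 80%; inconclusive means mean reaches 80% but some replicate falls short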
esBAF inh: inhibitors of esBAF chromatin remodeling in mouse ES cells; AID 602393; reporter increase, % at 12.5 µM; Bmi1-luciferase knock-in reporter, 24 h; 100% = twice the neutral-well signal; 350,000 compounds, 2% hits; in the data active means activation above about 40%; inconclusive means no clear call, values can overlap the other calls;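 further: a rise in the Bmi1 reporter signal indicates esBAF inhibition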
FXN GAA850 act: activators of GAA850 frataxin (FXN) promoter; 360,000 compounds, 0.56% hits; HEK293 lucGAA850 FXN promoter luciferase reporter, 24 h; percent of 10 µM SAHA response; activation, % at 6 µM;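 active means activation above the average of all compounds screened plus 3 SD, cutoff fixed separately per campaign, cut at about 7.5% in these data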
Hits are given with their value.

What do the screens show for `C[C@@H]1CN([C@@H](C)CO)C(=O)c2cc(NC(=O)Cc3ccccc3)ccc2O[C@@H]1CN(C)Cc1ccc2c(c1)OCO2`?
Statin myotox sup: inactive; esBAF inh: inactive

Results for CCOc1ccc(-c2nc(CSc3nnc(N)s3)cs2)cc1 ?
Statin myotox sup: inactive; MITF TRPM1 HTS: inactive; esBAF inh: 49; FXN GAA850 act: inactive

What do the screens show for `O=C(C1COc2ccccc2O1)N1CCCCC1` (stereo not given)?
Statin myotox sup: inactive; Wnt bcat act: inactive; MITF TRPM1 HTS: inactive; esBAF inh: inactive; FXN GAA850 act: inactive

How did CCC(=O)NC(c1ccccc1)c1nc2ccccc2[nH]1 (stereo not given) do in these assays?
Statin myotox sup: inactive; MITF TRPM1 HTS: inactive; esBAF inh: 49; FXN GAA850 act: inactive

How did C[C@H](CO)N1C[C@H](C)[C@H](CN(C)S(=O)(=O)c2ccc(C#N)cc2)Oc2ncc(-c3cc4ccccc4o3)cc2C1=O do in these assays?
Statin myotox sup: 95; esBAF inh: inactive

How did Cc1cccc(NC(=O)CN(C)C(=O)c2ccc3ccccc3n2)c1C do in these assays?
Wnt bcat act: inactive; MITF TRPM1 HTS: inactive; FXN GAA850 act: inactive

What do the screens show for `O=C(C1COc2ccccc2O1)N1CCc2ccccc2C1` (stereo not given)?
Statin myotox sup: inactive; esBAF inh: 47; FXN GAA850 act: inactive

What do the screens show for `COc1ccc(-c2cc3nc[nH]c(=O)c3s2)cc1`?
Statin myotox sup: inactive; Wnt bcat act: 34; MITF TRPM1 HTS: inactive; esBAF inh: inactive; FXN GAA850 act: inactive

What do the screens show for `C[C@@H]1CN([C@@H](C)CO)C(=O)c2cc(NC(=O)Nc3ccc4c(c3)OCO4)ccc2O[C@@H](C)CCCCO[C@H]1CN(C)C(=O)Nc1ccccc1`?
Statin myotox sup: inactive; esBAF inh: 66

Results for Cc1cc(C(=O)CN2C(=O)NC3(CCCCCC3)C2=O)c(C)n1C ?
Statin myotox sup: inactive; Wnt bcat act: inactive; MITF TRPM1 HTS: inactive; esBAF inh: 44; FXN GAA850 act: inactive

Results for C[C@H]1CN([C@@H](C)CO)C(=O)Cc2cc(NS(=O)(=O)c3cn(C)cn3)ccc2O[C@@H]1CN(C)Cc1ccc(C(=O)O)cc1 ?
Statin myotox sup: inactive; esBAF inh: inactive

What do the screens show for `COc1ccc(/C=C/C(=O)Nc2ccccc2C(=O)N2CCCC2)cc1`?
Statin myotox sup: inactive; esBAF inh: 56; FXN GAA850 act: inactive

Results for O=C1c2ccccc2S(=O)(=O)N1CC1CC(c2ccccc2)=NO1 (stereo not given) ?
Statin myotox sup: inactive; MITF TRPM1 HTS: inactive; esBAF inh: inconclusive; FXN GAA850 act: inactive

Results for C[C@H](CO)N1C[C@H](C)[C@@H](CN(C)C(=O)Nc2ccccc2)Oc2ncc(C#CC3CCCC3)cc2C1=O ?
Statin myotox sup: 78.2; esBAF inh: inactive

How did CCc1ccc(-c2csc(NC(=O)C3=COCCO3)n2)cc1 do in these assays?
Statin myotox sup: inactive; Wnt bcat act: inconclusive; MITF TRPM1 HTS: 82; esBAF inh: 75; FXN GAA850 act: inactive

How did COC(CN(C(=O)CCl)C(C(=O)NC1CCCCC1)c1ccccc1C)OC (stereo not given) do in these assays?
MITF TRPM1 HTS: inactive; FXN GAA850 act: inactive

How did O=C(Nc1ccc2c(c1)CCC2)c1cccc(OC(F)F)c1 do in these assays?
Statin myotox sup: inactive; Wnt bcat act: 65; esBAF inh: inconclusive; FXN GAA850 act: inactive

How did CCOc1ccc2oc(C(=O)O)c(C)c2c1 do in these assays?
Statin myotox sup: inactive; Wnt bcat act: inactive; MITF TRPM1 HTS: inactive; esBAF inh: inactive; FXN GAA850 act: inactive

How did COc1ccc(-c2cc3cc4c(cc3cn2)OCO4)cc1 do in these assays?
Statin myotox sup: inactive; Wnt bcat act: 37; MITF TRPM1 HTS: inactive; esBAF inh: inactive; FXN GAA850 act: inactive

How did O=C(Nc1ccc(Cl)cc1)NC1(C(=O)NCCCN2CCOCC2)CCCCC1 do in these assays?
Statin myotox sup: inactive; esBAF inh: inactive; FXN GAA850 act: inactive

How did CO[C@@H]1CN(C)C(=O)c2cc(NC(=O)C3CC3)ccc2OC[C@@H](C)N(Cc2ccccc2)C[C@@H]1C do in these assays?
Statin myotox sup: inactive; esBAF inh: inactive

Results for C[C@@H]1CCCCO[C@@H](CN(C)C(=O)Nc2ccc3c(c2)OCO3)[C@@H](C)CN([C@H](C)CO)C(=O)c2cc(NC(=O)Nc3ccc(F)cc3)ccc2O1 ?
esBAF inh: inactive

How did COc1ccccc1NC(=O)COc1ccccc1C(=O)c1cnn(-c2ccccc2)c1 do in these assays?
Wnt bcat act: 50; MITF TRPM1 HTS: inactive; FXN GAA850 act: inactive

How did CCn1c(SCC(=O)c2ccccc2)nnc1-c1cnccn1 do in these assays?
Statin myotox sup: inactive; Wnt bcat act: 35.9; esBAF inh: 50.0; FXN GAA850 act: inactive

How did Cc1ccc(-c2cc(-c3ccc(C)cc3O)[nH]n2)cc1 do in these assays?
Statin myotox sup: inactive; Wnt bcat act: inactive; MITF TRPM1 HTS: inconclusive; esBAF inh: inactive; FXN GAA850 act: inactive

How did CNc1ccc(Br)cc(C(=O)/C=C/c2cc(OC)ccc2OC)c1=O do in these assays?
Statin myotox sup: inactive; Wnt bcat act: inactive; MITF TRPM1 HTS: inactive; esBAF inh: inactive; FXN GAA850 act: inactive

Results for C[C@@H]1CN([C@H](C)CO)C(=O)Cc2cc(NC(=O)Nc3cccc4ccccc34)ccc2O[C@H]1CN(C)CC1CCCCC1 ?
Statin myotox sup: 75; esBAF inh: inactive

How did COc1ccc(/C=C(/NC(=O)c2ccccc2Cl)C(=O)O)cc1 do in these assays?
Wnt bcat act: 47.0; MITF TRPM1 HTS: inactive; FXN GAA850 act: inactive

Results for CSc1nc2sc3c(c2c(=O)n1C)CCC(C)C3 (stereo not given) ?
Statin myotox sup: inactive; MITF TRPM1 HTS: inactive; esBAF inh: inactive; FXN GAA850 act: inactive

How did CCc1ccc(-c2ccc(SCc3ccccn3)nn2)cc1 do in these assays?
Statin myotox sup: inactive; Wnt bcat act: inactive; MITF TRPM1 HTS: inactive; esBAF inh: 63; FXN GAA850 act: inactive

Results for COc1cc(CNc2ccc3[nH]c(=O)[nH]c3c2)ccc1OCc1cccc(C)c1 ?
Statin myotox sup: inactive; Wnt bcat act: inactive; MITF TRPM1 HTS: inactive; esBAF inh: inactive; FXN GAA850 act: inactive

How did O=S(=O)(Nc1ccc(NS(=O)(=O)c2ccccc2)c2ccccc12)c1ccccc1 do in these assays?
Statin myotox sup: inactive; Wnt bcat act: inactive; esBAF inh: inactive; FXN GAA850 act: inactive

How did O=C(c1cccc(F)c1)N1C[C@@H]2[C@H](c3ccccc31)[C@@H](CO)N2C(=O)c1ccc(F)cc1 do in these assays?
Statin myotox sup: inactive; esBAF inh: inactive

Results for C[C@@H]1CCCCO[C@@H](CN(C)S(=O)(=O)c2cn(C)cn2)[C@H](C)CN([C@H](C)CO)C(=O)c2cc(NS(=O)(=O)c3ccc(F)cc3)ccc2O1 ?
Statin myotox sup: inactive; esBAF inh: inactive

Results for N/C(=N\c1nc2ccccc2o1)NC(=O)c1ccccc1 ?
MITF TRPM1 HTS: inactive; FXN GAA850 act: inactive

What do the screens show for `C[C@@H]1CN([C@@H](C)CO)C(=O)c2cc(-c3cncnc3)cnc2O[C@H]1CN(C)C(=O)Nc1ccc2c(c1)OCO2`?
Statin myotox sup: inactive; esBAF inh: inactive

What do the screens show for `O=[N+]([O-])c1ccccc1/C=C/c1ccc2ccccc2n1`?
Statin myotox sup: inactive; Wnt bcat act: inactive; MITF TRPM1 HTS: inactive; esBAF inh: 51.6; FXN GAA850 act: inactive

How did O=C(/C=C/c1ccccc1)C1=C(O)C(=O)N(CCO)C1c1ccc2c(c1)OCO2 (stereo not given) do in these assays?
Statin myotox sup: 115; Wnt bcat act: inactive; MITF TRPM1 HTS: inactive; esBAF inh: inactive; FXN GAA850 act: inactive

Bioassay records as filed in PubChem.
